Inconclusive results are not listed. Active and inactive are the calls of the source. Unless noted, the call rests on the fitted dose curve; in most records, active means well fitted cell-killing curve with a large enough effect; inconclusive means small, poorly fitted or top-dose-only effect, or effect the other way; inactive means no such curve, though single readings can be large or run the other way.
How the values were obtained:
[1] = Quantitative High-Throughput drug screen in 47 multiple myeloma cell lines against the NCATS MIPE library collection: XG1_PLB cell viability assay (AID 1919866); further: nearly all actives have a fitted effect of over 35% in size
Outline: (§1)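 qHTS format: cells plated (500/well), pin-dosed with MIPE 4.0 compounds, kept 48 h at 37 °C. Readout was CellTiter-Glo luminescence, median RLU.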

[2] = Quantitative High-Throughput drug screen in 47 multiple myeloma cell lines against the NCATS MIPE library collection: VP6_DJ cell viability assay (AID 1919867); further: nearly all actives have a fitted effect of over 40% in size
Outline: as §1

[3] = Quantitative High-Throughput drug screen in 47 multiple myeloma cell lines against the NCATS MIPE library collection: UTMC2_PLB cell viability assay (AID 1919868); settings: CellTiter-Glo ATP luminescence, 48 h; viability (% of DMSO control): at 45.8 µM (top of the series) unless noted; further: nearly all actives have a fitted effect of over 55% in size
Outline: as §1

[4] = Quantitative High-Throughput drug screen in 47 multiple myeloma cell lines against the NCATS MIPE library collection: PE2_PLB cell viability assay (AID 1919869); further: nearly all actives have a fitted effect of over 35% in size
Outline: as §1

[5] = Quantitative High-Throughput drug screen in 47 multiple myeloma cell lines against the NCATS MIPE library collection: PCM6_Riken cell viability assay (AID 1919870); further: nearly all actives have a fitted effect of over 30% in size
Outline: as §1

[6] = Quantitative High-Throughput drug screen in 47 multiple myeloma cell lines against the NCATS MIPE library collection: RPMI8226_ATCC cell viability assay (AID 1919871); further: nearly all actives have a fitted effect of over 30% in size
Outline: as §1

[7] = Quantitative High-Throughput drug screen in 47 multiple myeloma cell lines against the NCATS MIPE library collection: OPM2_DSMZ cell viability assay (AID 1919872); further: nearly all actives have a fitted effect of over 30% in size
Outline: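 We plated 500 myeloma cells per well, pinned in MIPE 4.0 compounds, and incubated for 48 hours at 37C. ATP was then quantified with CellTiter-Glo, with DMSO and media-only wells defining 100% and 0%.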

[8] = Quantitative High-Throughput drug screen in 47 multiple myeloma cell lines against the NCATS MIPE library collection: KMS11_JCRBsus cell viability assay (AID 1919873); further: nearly all actives have a fitted effect of over 50% in size
Outline: as §1

[9] = Quantitative High-Throughput drug screen in 47 multiple myeloma cell lines against the NCATS MIPE library collection: KMS28BM_JCRB cell viability assay (AID 1919874); further: nearly all actives have a fitted effect of over 35% in size
Outline: as §1

[10] = qHTS drug screen for cell cycle checkpoint inhibitors in PARPi-resistant BRCA-mutant ovarian cancer cell lines. (AID 1963452; calls by dose curve); settings: PEO1/OlaR viability, CellTiter-Glo luminescence, 96 h; for Z-AUC: stronger effect = lower value
Outline: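 PEO1, PEO4 and PEO1/OlaR ovarian cancer cells, 600 per well, exposed 96 h at 37C to a dilution series. Viability read by CellTiter-Glo luminescence, normalized to DMSO and empty wells; activity summarized as Z-AUC.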

[11] = qHTS for identification of novel therapeutic agents for treatment of microphthalmiaassociated transcription factor (MiT) renal cell carcinoma (RCC) (AID 1963991; calls by dose curve); settings: CellTiter-Glo, 48 h; for Potency: active = Z-AUC below -0.8 in all three lines; for z-score: stronger effect = lower value
Outline: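 Curves over 11 concentrations were fitted to CellTiter-Glo luminescence, scaled between empty wells (0%) and DMSO (100%) viability. Cells were UOK109, UOK124 and UOK145 TFE3-fusion RCC lines at 500/well, exposed 48 hours at 37 C.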

[12] = measured here: PEO1 parental Z-AUC
[13] = TFE3-RCC UOK109 viability, measured here: UOK109 Z-AUC
[14] = TFE3-RCC viability, measured here: UOK124 Z-AUC
[15] = TFE3-RCC viability, measured here: UOK145 Z-AUC
Potency means the concentration at half of the fitted maximal effect.

Which Potency [1] does the source give for `O=C(Nc1cc(C(F)(F)F)cc(C(F)(F)F)c1)c1cc(Cl)ccc1O` here?
The Potency was 935 nM (active).

What about the Potency [2] of the same compound?
The Potency was 526 nM (active).

And the Potency [3]?
The Potency was 743 nM (active).

And the Potency [4]?
Its Potency is 590 nM (active).

What about the Potency [5] of the same compound?
Its Potency is 1320 nM (active).

What about the Potency [6] of the same compound?
Its Potency is 662 nM (active).

And the Potency [7]?
Its Potency is 1320 nM (active).

What about the Potency [8] of the same compound?
Its Potency is 332 nM (active).

And the Potency [9]?
The Potency was 833 nM (active).

And the Potency [10]?
Its Potency is 977 nM (active).

And the Z-AUC [10, 12]?
Its Z-AUC is -1.29.

What about the Z-AUC ([10]; measured here: PEO4 Z-AUC) of the same compound?
The Z-AUC was -1.54.

What about the Potency ([11]; TFE3-RCC UOK109 viability) of the same compound?
The Potency was 1180 nM (active).

And the z-score [11, 13]?
The z-score was -1.74.

What about the z-score [11, 14] of the same compound?
Its z-score is -1.08.

What about the z-score [11, 15] of the same compound?
The z-score was -1.95.

Which results are given for `Cc1nc2ccc(CN(C)c3ccc(C(=O)N[C@@H](CCC(=O)O)C(=O)O)s3)cc2c(=O)[nH]1`?
Potency [1]: 235 nM (active); Potency [2]: inactive; Potency [3]: 1660 nM (active); Potency [4]: inactive; Potency [6]: inactive; Potency [8]: 9.3 nM (active); Potency [9]: inactive; Z-AUC [10]: -1.54 (inactive); Z-AUC [10, 12]: -1.34; Z-AUC ([10]; measured here: PEO4 Z-AUC): -0.15

For `Cc1cc(Nc2cc(NC(=O)c3c(Cl)cccc3Cl)ccn2)nc(N)n1`, which Potency [1] is on record?
The Potency was 1180 nM (active).

And the Potency [2]?
Its Potency is 1660 nM (active).

What about the Potency [3] of the same compound?
Its Potency is 2960 nM (active).

And the Potency [4]?
The Potency was 2960 nM (active).

What about the Potency [5] of the same compound?
Its Potency is 2350 nM (active).

And the Potency [8]?
The Potency was 372 nM (active).

What about the Z-AUC [10] of the same compound?
Its Z-AUC is -0.241 (inactive).

What about the Z-AUC [10, 12] of the same compound?
Its Z-AUC is -1.26.

And the Z-AUC ([10]; measured here: PEO4 Z-AUC)?
The Z-AUC was -0.959.

Which Potency [1] does the source give for `COc1cc2ncnc(Nc3ccc(F)c(Cl)c3)c2cc1NC(=O)C=CCN1CCCCC1` here?
Its Potency is 4180 nM (active).

And the Potency [2]?
Its Potency is 5900 nM (active).

What about the Potency [3] of the same compound?
Its Potency is 10500 nM (active).

And the Potency [4]?
The Potency was 6620 nM (active).

What about the Potency [5] of the same compound?
The Potency was 3320 nM (active).

And the Potency [6]?
The Potency was 18700 nM (active).

What about the Potency [8] of the same compound?
Its Potency is 8330 nM (active).

And the Potency [9]?
Its Potency is 6620 nM (active).

Which Potency [1] does the source give for `CC(NCc1ccc2c(c1)nc(NC(=O)c1ccc(-c3cn[nH]c3)s1)n2CC(C)(C)O)C(C)(C)C` (stereo unspecified) here?
Its Potency is 372 nM (active).

And the Potency [2]?
Its Potency is 187 nM (active).

And the Potency [3]?
The Potency was 105 nM (active).

What about the Potency [4] of the same compound?
Its Potency is 296 nM (active).

What about the Potency [5] of the same compound?
Its Potency is 105 nM (active).

What about the Potency [7] of the same compound?
The Potency was 1050 nM (active).

And the Potency [8]?
Its Potency is 209 nM (active).

What about the Potency [9] of the same compound?
Its Potency is 332 nM (active).

And the Potency ([11]; TFE3-RCC UOK109 viability)?
Its Potency is 935 nM (active).

What about the z-score [11, 13] of the same compound?
Its z-score is -1.95.

And the z-score [11, 14]?
Its z-score is -2.39.

What about the z-score [11, 15] of the same compound?
Its z-score is -1.22.

With `COc1cc(OC2CCN(C)CC2)ccc1Nc1ncc2c(n1)n(C1CCCC1)c(=O)n2C` as the compound, how does the Potency [1] read?
The Potency was 4690 nM (active).

What about the Potency [2] of the same compound?
Its Potency is 4180 nM (active).

And the Potency [3]?
Its Potency is 7430 nM (active).

And the Potency [4]?
Its Potency is 9350 nM (active).

What about the Potency [5] of the same compound?
The Potency was 10500 nM (active).

And the Potency [8]?
Its Potency is 16600 nM (active).

What about the Potency [9] of the same compound?
Its Potency is 16600 nM (active).

What about the Z-AUC [10] of the same compound?
The Z-AUC was 0.704 (inactive).

What about the Z-AUC [10, 12] of the same compound?
The Z-AUC was 0.287.

And the Z-AUC ([10]; measured here: PEO4 Z-AUC)?
The Z-AUC was 0.275.

Which results are given for `Cn1cc(-c2[nH]c3cc(NC(=O)[C@H](N)C4CCCCC4)cc4c3c2C=NNC4=O)cn1`?
Potency [1]: 209 nM (active); Potency [2]: 1870 nM (active); Potency [3]: 74.3 nM (active); Potency [4]: 372 nM (active); Potency [5]: 1050 nM (active); Potency [7]: 7430 nM (active); Potency [8]: 2640 nM (active); Potency [9]: 1320 nM (active); Z-AUC [10]: -0.173 (inactive); Z-AUC [10, 12]: -0.184; Z-AUC ([10]; measured here: PEO4 Z-AUC): -0.421

From PubChem BioAssay (NCATS)
